Reference: PubChem BioAssay AID1117300 (National Center for Advancing Translational Sciences (NCATS), 2015)
The source made the active and inactive calls. The call rests on the fitted dose curve.

Settings: Ebola virus entry assay, ratio channel readout

SMILES	AC50	outcome
COC(=O)Nc1nc2ccc(C(=O)c3cccs3)cc2[nH]1	0.544 µM (active)	
C[C@@H]1O[C@@H](O[C@H]2CC[C@@]3(C)[C@H](CC[C@@H]4[C@H]3C[C@@H](O)[C@]3(C)[C@@H](C5=CC(=O)OC5)CC[C@]43O)C2)C[C@H](O)[C@@H]1O[C@H]1C[C@H](O)[C@H](O[C@H]2C[C@H](O)[C@@H](O)[C@@H](C)O2)[C@H](C)O1 (stereo in doubt)		inactive
COc1cccc2c1C(=O)c1c(O)c3c(c(O)c1C2=O)C[C@@](O)(C(C)=O)C[C@H]3O[C@H]1C[C@H](N)[C@H](O)[C@H](C)O1	2.73 µM (active)	
C[C@]12CC[C@@H]3c4ccc(O)cc4C[C@@H](CCCCCCCCCS(=O)CCCC(F)(F)C(F)(F)F)[C@H]3[C@@H]1CC[C@@H]2O (stereo not given in full)		inactive
CCC1=C[C@@H]2CN(C1)Cc1c([nH]c3ccccc13)[C@@](C(=O)OC)(c1cc3c(cc1OC)N(C)[C@H]1[C@@](O)(C(=O)OC)[C@H](OC(C)=O)[C@]4(CC)C=CCN5CC[C@]31[C@@H]54)C2	0.0863 µM (active)	
CCCCc1oc2ccc(NS(C)(=O)=O)cc2c1C(=O)c1ccc(OCCCN(CCCC)CCCC)cc1	3.85 µM (active)	
CC[C@]1(O)C[C@@H]2CN(CCc3c([nH]c4ccccc34)[C@@](C(=O)OC)(c3cc4c(cc3OC)N(C)[C@H]3[C@@](O)(C(=O)OC)[C@H](OC(C)=O)[C@]5(CC)C=CCN6CC[C@]43[C@@H]65)C2)C1	0.122 µM (active)	
CC[C@H]1OC(=O)[C@H](C)[C@@H](O[C@H]2C[C@@](C)(OC)[C@@H](O)[C@H](C)O2)[C@H](C)[C@@H](O[C@@H]2O[C@H](C)C[C@H](N(C)C)[C@@H]2O)[C@](C)(O)C[C@@H](C)CN(C)[C@H](C)[C@@H](O)[C@]1(C)O	6.11 µM (active)	
CO[C@H]1C[C@@H]2CC[C@@H](C)[C@@](O)(O2)C(=O)C(=O)N2CCCC[C@@H]2C(=O)O[C@H]([C@H](C)C[C@@H]2CC[C@H](OCCO)[C@H](OC)C2)CC(=O)[C@H](C)C=C(C)[C@@H](O)[C@@H](OC)C(=O)[C@H](C)C[C@H](C)C=CC=CC=C1C		inactive
COC1=CC(=O)C[C@@H](C)[C@]12Oc1c(Cl)c(OC)cc(OC)c1C2=O		inactive
CN(C)CCOc1ccc(/C(=C(/CCCl)c2ccccc2)c2ccccc2)cc1	1.09 µM (active)	
CCCSc1ccc2nc(NC(=O)OC)[nH]c2c1		inactive
CC[C@]1(O)C[C@H]2CN(CCc3c([nH]c4ccccc34)[C@@](C(=O)OC)(c3cc4c(cc3OC)N(C=O)[C@H]3[C@@](O)(C(=O)OC)[C@H](OC(C)=O)[C@]5(CC)C=CCN6CC[C@]43[C@@H]65)C2)C1	0.153 µM (active)	
CC[C@H]1OC(=O)[C@H](C)[C@@H](O[C@H]2C[C@@](C)(OC)[C@@H](O)[C@H](C)O2)C(C)[C@@H](O[C@@H]2O[C@H](C)C[C@H](N(C)C)[C@@H]2O)[C@](C)(OC)C[C@@H](C)C(=O)[C@H](C)[C@@H](O)[C@]1(C)O (stereo not given in full)		inactive
Cc1nnc(C(C)C)n1C1C[C@H]2CC[C@@H](C1)N2CC[C@H](NC(=O)C1CCC(F)(F)CC1)c1ccccc1 (stereo not given in full)		inactive
CCCNCC(O)COc1ccccc1C(=O)CCc1ccccc1 (stereo not given)		inactive
CCN(CC)CCNC(=O)c1c(C)[nH]c(/C=C2\C(=O)Nc3ccc(F)cc32)c1C	2.17 µM (active)	
CO[C@H]1C[C@@H]2CC[C@@H](C)[C@@](O)(O2)C(=O)C(=O)N2CCCC[C@@H]2C(=O)O[C@H]([C@@H](C)C[C@@H]2CC[C@H](O)[C@H](OC)C2)CC(=O)[C@H](C)C=C(C)[C@@H](O)[C@@H](OC)C(=O)[C@H](C)C[C@H](C)C=CC=CC=C1C		inactive
CN1CCN(CCCN2c3ccccc3Sc3ccc(C(F)(F)F)cc32)CC1	7.69 µM (active)	
COC(=O)Nc1nc2ccc(C(=O)c3ccccc3)cc2[nH]1		inactive
